# Compound activity: PubChem BioAssay, The Scripps Research Institute Molecular Screening Center
# The sample as a whole holds a higher share of hits than the screen did.
# TTR transcr act: TTR transcription activators in neuroblastoma reporter cells, primary screen, cell-based, luminescence, SH-SY5Y, TTR promoter Gaussia luciferase; 100% = recombinant luciferase protein wells; activation, % at 16.7 µM; 92,000 compounds, 1.3% hits; AID 1117267, 2014;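 active means activation above the mean of all tested compounds plus 3 SD, cut at about 9.5% in these data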;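 further: cells exposed to compounds for one day before reading; 0% = median of all test compound wells on the plate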
# TTR inh HuH7: TTR promoter reporter inhibitors in hepatoma cells, counter-screen for TTR transcription activator project, cell-based, luminescence, HuH7 hepatoma; shares compounds with TTR transcr act; HuH7 TTR promoter-Gaussia luciferase reporter; inhibition, % at 16.7 µM; 1,100 compounds, 4% hits;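 active means average inhibition above the solvent-only control wells' mean plus 3 SD, cut at about 15% in these data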;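 further: 0% = cells with DMSO only and 100% = cells with inhibitor control FD; inhibitors lower well luminescence so higher value means more inhibition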
# TTR up confirm: TTR transcription activators, retest, confirmation, cell-based, luminescence, SH-SY5Y, triplicate | AID 1117280, 2014 | 1,100 tested, under 10 active | shares compounds with TTR transcr act | activation, % at 16.7 µM | SHSY5Y TTR promoter Gaussia luciferase; 100% = purified Lucia enzyme wells, no cells;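 active means mean activation above a set limit taken from the earlier primary screen, cut at about 11% in these data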;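 further: 0% = DMSO-treated cells and 100% = recombinant Lucia luciferase without cells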
# Numbers without * were called inactive.
SMILES,TTR transcr act,others
CCCC[C@H]1C2CC(OC(=O)Nc3cccc(C#N)c3)C(C2)[C@H]2CCCCN21 (stereo partly specified),-2.2,
Cc1ccc(CNC(=O)Cc2ccc(-c3ccccc3)cc2)cc1,12.6*,TTR inh HuH7=52.7*;TTR up confirm=-2.0
O=C(OCc1cn(Cc2c(F)cccc2F)nn1)N1CCCC1,1.6,
C=C1[C@@H](CCO)N(S(=O)C(C)(C)C)C[C@@H]1C (stereo partly specified),2.1,
Cc1ccccc1CN1CCCCC(NC(=O)c2ccccc2F)C1=O (stereo unspecified),-0.7,
CCc1ccc2[nH]c(=O)c(CN(Cc3ccco3)C(=S)NCC3CCCO3)cc2c1 (stereo unspecified),12.2*,TTR inh HuH7=-24.2;TTR up confirm=1.8
CC(=O)N1CCC(C(=O)N2c3ccccc3N=C(c3ccc4c(c3)OCO4)C2C(=O)Nc2c(C)cccc2C)CC1 (stereo unspecified),0.4,
CSc1ncccc1C(=O)NNC(=O)c1csc(N2CCOCC2)n1,1.4,
O=S(=O)(Nc1ccc(C(O)(C(F)(F)F)C(F)(F)F)cc1)c1cccs1,0.5,
Cc1nc2ccccc2n1S(=O)(=O)c1ccc(Br)cc1,6.8,
CC1(c2nnnn2Cc2ccccc2)CCC(=O)N1CCc1c[nH]c2ccccc12 (stereo unspecified),-0.6,
COCc1nc2sc3c(c2c(=O)[nH]1)CCCC3,2.0,
C[C@H]1[C@@H](OC(=O)Nc2cccc(Cl)c2)CC[C@@]23CCCN2C(=O)CCC[C@@H]13,-0.5,
COc1ccc(OC)c(N/C=C2/CCCCC2=O)c1,10.6*,TTR inh HuH7=3.5;TTR up confirm=0.9
CCN1CCC(NC(=O)Nc2cccc(C(F)(F)F)c2)CC1,19.5*,TTR inh HuH7=-14.2;TTR up confirm=0.1
Cc1ccc(C(=O)N2CCCC(CCC(=O)N3CCN(c4ccccn4)CC3)C2)s1 (stereo unspecified),3.6,
CCOC(=O)N1CCN(C(=O)C[C@H]2C[C@@]3(C(=O)OC)C(=C[C@H](COCc4ccccc4)O[C@@H]3C)N(Cc3ccco3)C2=O)CC1,-1.1,
CC1CCc2c(sc3ncnc(N4CCOCC4)c23)C1 (stereo unspecified),-1.0,
Cc1ccccc1-c1nc(-c2cccnc2)no1,-0.6,
COC(=O)[C@]12C[C@H](CC(=O)NCC3CCCCC3)C(=O)N(Cc3ccc(Cl)cc3Cl)C1=C[C@H](C1CCCC1)O[C@@H]2C,0.4,
C[C@H]1[C@@H](OC(=O)Nc2ccccc2Cl)CC[C@@]23CCCN2C(=O)CCC[C@@H]13,1.4,
O=C(NN1C(=O)C2C3C=CC(C3)C2C1=O)c1ccccc1 (stereo unspecified),0.0,
Cc1ccccc1NC(=O)C1CC(=O)N(Cc2ccccc2)C1 (stereo unspecified),-0.2,
COc1cc(NC(=O)c2cnn3c(C)cc(C)nc23)cc(OC)c1OC,1.0,
CC(C)(C)NC(=O)C(c1cccnc1)N(C(=O)c1cnc[nH]1)c1ccc(C(C)(C)C)cc1 (stereo unspecified),-2.9,
SMILES,TTR transcr act,others
CC1(C)CC(=O)C2=C(C1)N=C1SCCC(=O)N1C2c1ccccc1 (stereo unspecified),-1.3,
CC(C)CNS(=O)(=O)/C=C/c1cc2c(cc1CNC(=O)OC(C)(C)C)OCO2,-1.9,
CCCCCn1c(=O)c(Cc2ccccc2)c(O)c2ccccc21,-1.8,
CCn1cnc2c1c(=O)n(CC(=O)O)c(=O)n2Cc1ccccc1,4.7,
Nc1nc(SCCO)[nH]c(=O)c1NC(=O)c1ccccc1F,20.0*,TTR inh HuH7=-12.3;TTR up confirm=0.0
O=C(CN1C(=O)NC2(CCCC2)C1=O)Nc1ccccc1N1CCCC1,-0.7,
C=CC(=O)NC1CCCCN(C(C)C)C1=O (stereo unspecified),11.6*,TTR inh HuH7=-10.6;TTR up confirm=-0.6
C=CCOC(=O)C1=C(C)NC(C)=C(C(=O)OCC=C)C1c1ccco1,0.0,
Cc1ccc(C(C)C)c(O)c1,3.5,
C#CCNC(=O)C1=C[C@@H](C2CC2)C[C@@H](OCCCCO)O1,1.4,
CC1(c2nnnn2Cc2ccccc2)CCC(=O)N1CC(F)(F)F (stereo unspecified),-0.6,
C[C@@H]1CCCN1c1cccc2c1S(=O)(=O)N1CC[C@@H](C1)O2,-0.9,
Cc1ccc(S(=O)(=O)NC(=O)Nc2nnc(C3CC3)s2)cc1,-0.7,
Cc1ccccc1OCCn1c(S(=O)(=O)O)nc2c(N)ncnc21,9.9*,TTR inh HuH7=-16.1;TTR up confirm=0.2
COCCOC(=O)C1=C(C)Nc2ncnn2C1c1ccco1 (stereo unspecified),13.4*,TTR inh HuH7=-9.9;TTR up confirm=0.8
COc1ccc(NC(=O)CNC(=O)Cc2ccccc2)cc1,-1.9,
COc1ccc(C(=O)NCCCN(C)CCCNC(=O)c2ccc(OC)cc2)cc1,-1.1,
O=C(CC[C@H]1O[C@@H](n2cnc3c(NC(=O)c4ccccc4)ncnc32)[C@H](O)[C@@H]1O)NCC1CCCCC1,4.7,
CC(C)(C)c1ccc(C(=O)Nc2cc(Cl)c(Cl)cc2C(=O)O)cc1,-2.5,
C=CC[C@@H]1NN2C(=O)[C@@H](C)[C@@H]3c4ccccc4C=NN3[C@@H]2c2ccccc21,0.7,
CCc1ccc(N2C(=O)CC(Cn3nc(C)cc3C)C2=O)cc1 (stereo unspecified),1.0,
COP(=O)(CC(=O)OC(C)(C)C)C(CC(C)C)NC(=O)OCc1ccccc1 (stereo unspecified),0.3,
CC(C)CC(c1nnnn1Cc1ccco1)N1CCN(C2CCCC2)CC1 (stereo unspecified),-1.8,
Cn1nnc(NC(=S)NC(=O)/C=C/c2ccco2)n1,7.8,
CC(C)c1ccc(NC2CCCN(C(=O)c3cccs3)C2)cc1 (stereo unspecified),11.3*,TTR inh HuH7=-4.7;TTR up confirm=-1.1
SMILES,TTR transcr act,others
Cc1ccc(-n2nc3ccc(NC(=O)c4ccc5c(c4)OCO5)cc3n2)cc1,0.5,
COC(=O)[C@]12C[C@H](CC(=O)NCCC(C)C)C(=O)N(Cc3ccco3)C1=C[C@H](C1CCCC1)O[C@@H]2C,0.5,
C#CCN1CC(COc2ccccc2)OCCS1(=O)=O (stereo unspecified),-0.2,
N#CC1CCN(c2nc(-c3ccc(Br)cc3)cs2)CC1,-0.1,
Cc1noc(C)c1NC(=O)Nc1ccc2c(c1)C(=O)N([C@@H](C)CO)C[C@@H](C)[C@H](CN(C)S(=O)(=O)c1ccc(F)cc1)OCCCC[C@H](C)O2,1.5,
CCOC(=O)N1CCN(c2cc(=O)n(-c3ccc(OC)cc3)c(=O)[nH]2)CC1,9.7*,TTR inh HuH7=-4.1;TTR up confirm=-0.8
CCCc1nnc(-c2ccc(OC)cc2)o1,11.7*,TTR inh HuH7=-1.3;TTR up confirm=-0.8
COC(=O)[C@]12C[C@H](CC(=O)N3CCCCC3)C(=O)N(Cc3ccco3)C1=C[C@H](COCc1ccccc1)O[C@@H]2C,-0.5,
Nc1c(C(=O)NCC2CCCO2)c2nc3ccccc3nc2n1-c1ccccc1 (stereo unspecified),10.9*,TTR inh HuH7=-15.2;TTR up confirm=-0.1
O=C(CSc1nnc(NC(=O)c2ccco2)s1)NCc1ccc2c(c1)OCO2,20.6*,TTR inh HuH7=-6.9;TTR up confirm=0.8
